The source of these data is PubChem BioAssay (NCI).

Compounds without any hit were thinned out: in the full panel of roughly 79,000, 15% have a hit. Unmarked numbers belong to inactive results. Activity calls are given as the source filed them. No stated cut-off is given here; in the data, active means growth inhibition above about 70%; inactive means the rest.

Assay [1] can be described thus: NCI Yeast Anticancer Drug Screen. Data for the rad50 strain (AID 155).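 Further: 0% = growth of vehicle-only cultures of the same strain.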 As to conditions: S. cerevisiae rad50 strain growth inhibition; at 50.0 µM; stronger effect = higher value. Put shortly: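 Yeast carrying a defined DNA repair defect were exposed to test compounds, and growth was compared with vehicle-treated controls to give percent inhibition.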
A short description of assay [2]: NCI Yeast Anticancer Drug Screen. Data for the mec2-1 strain (AID 157). As to conditions: S. cerevisiae mec2-1 strain, at 50.0 µM, stronger effect = higher value. The gist of the method:
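Growth inhibition is read against vehicle-treated controls after compound exposure of the mec2-1 yeast strain, which is defective in DNA damage repair or cell cycle control.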

Assay [3] can be described thus: NCI Yeast Anticancer Drug Screen. Data for the sgs1 mgt1 strain (AID 161).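 Further: 0% = growth of cultures given vehicle only.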 As to conditions: S. cerevisiae sgs1 mgt1 strain, at 50.0 µM, stronger effect = higher value. Put shortly: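 Compounds are added to genetically altered yeast, and growth is compared with cultures given vehicle alone to give percent inhibition.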
Assay [4] is described as follows: NCI Yeast Anticancer Drug Screen. Data for the cln2 rad14 strain (AID 165).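 Further: 0% = growth equal to vehicle treated cultures.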 The note with it: S. cerevisiae cln2 rad14 strain, at 50.0 µM, stronger effect = higher value. The gist of the method: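 Growth inhibition, relative to vehicle-treated controls, is the read-out. The test organism is a yeast strain with defined genetic alterations, cln2 rad14.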
Assay [5] is described as follows: NCI Yeast Anticancer Drug Screen. Data for the bub3 strain (AID 167). The note with it: S. cerevisiae bub3 mutant strain, at 50.0 µM, stronger effect = higher value. Put shortly: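 Compounds were applied to a genetically altered yeast strain carrying a cell-cycle control defect. Growth inhibition was scored against vehicle-treated controls.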
Assay [6] can be described thus: NCI Yeast Anticancer Drug Screen. Data for the mlh1 rad18 strain (AID 175). As to conditions: S. cerevisiae mlh1 rad18 strain growth inhibition; at 50.0 µM; stronger effect = higher value. The gist of the method: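 Cells of a genetically altered yeast strain, deficient in DNA damage repair, were treated with compound. Their growth was then compared with that of vehicle-treated cultures to give inhibition.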

As to `COc1cc2c(cc1OC)C(=O)/C(=C/c1ccc(O)cc1)CC2`, the growth inhibition in assay [1] was 36.5%; in assay [2], -8.9%; in assay [3] it was 43.5%; in assay [4] it was 24.9%; in assay [5] it was 23.2%.
Turning to `N#CC(C#N)=NNc1ccc2cn[nH]c2c1`, the growth inhibition in assay [1] was -11.1%; in assay [2] it was 28.2%; in assay [3], 2.7%; in assay [4], -21.1%; in assay [5], -39.5%.
For `Cc1cc(O)c(C(c2c(O)cc(C)c(Cl)c2C)C(Cl)(Cl)Cl)c(C)c1Cl`, in that order: 26.1%, 21.9%, 30.9%, 39.6% and 20.6%.
Consider `Cc1[nH]c(=O)c2oc3cc4ccccc4cc3c2c1C(=O)O`, for which the growth inhibition in assay [1] was -14.6%; in assay [2], -29.9%; in assay [3] it was -24.1%; in assay [4], -44.1%; in assay [5] it was -30.7%.
In the same order, the values of `N=c1ncn(Cc2ccccc2)c2nc[nH]c12` are -2.4%, 2%, 1.3%, -3.6% and 10%.
In the same order, the values of `C=C(Cl)C(Br)(CCl)CCC(Cl)C(C)C` (stereo not drawn) (tested in a mixture with another compound) are 85% (active), 86.3% (active), 91% (active), 91.5% (active) and 90.7% (active).
As for `c1ccc2c(c1)Nc1nsnc1N2`, the growth inhibition is 3.8% in assay [1]; -9.4% in assay [2]; -6% in assay [3]; 13.8% in assay [4]; 13.2% in assay [5].
As to `CCCCSc1nc2c(=O)n(C)c(=O)n(C)c2n1C`, the growth inhibition was 2.1% in assay [1]; 1.15% in assay [2]; 10.8% in assay [3]; -5.7% in assay [4]; -12.7% in assay [5].
For `C(#CC(Sc1ccccc1)=C(Sc1ccccc1)Sc1ccccc1)Sc1ccccc1`, in that order: 3.1%, 2.15%, -21.9%, -32.3% and 5.6%.
Turning to `C=CCn1c(SC)nc2c(c1=O)CCCC2`, the growth inhibition in assay [1] is -34.5%; in assay [2] it was -13.4%; in assay [3], -5.4%; in assay [4], -14.3%; in assay [5], 7.55%.
For `COC(=O)/C=C1/CC[C@H]2[C@@H]3CCC4=CC(=O)CC[C@]4(C)[C@H]3C(=O)C[C@]12C`, the growth inhibition in assay [1] is 42.5%; in assay [2], 6.35%; in assay [3], 14.3%; in assay [4], -28%; in assay [5], 14.2%.
For `O=C(NC(=O)c1cc(-c2ccccc2)n[nH]1)c1ccccc1`, in that order: -71.5%, -10.1%, -14.4%, -6.3% and -20.4%.
As for `CCC1=CCN(c2cc(C)ccn2)OC1c1ccc(OC)cc1` (stereo not drawn), the growth inhibition in assay [1] was 47.9%; in assay [2], 6.15%; in assay [3] it was 48.4%; in assay [4], 14.3%; in assay [5], 61%.
In the same order, the values of `C#CC(C)(O)CCCCCC` (stereo not drawn) are 3.7%, 16.4%, 12%, -4.05% and 35%.
For `COC1=CC(=O)C(C2CC(=O)c3c(O)cc(O)cc3O2)=CC1=O` (stereo not drawn), in that order: -4.2%, 0.85%, 11.2%, 7.95% and -20.8%.
With `Nc1ccc2cc(S(=O)(=O)O)cc(S(=O)(=O)O)c2c1`, the growth inhibition is 39.3% in assay [1]; -5.2% in assay [2]; 6.6% in assay [3]; -18.9% in assay [4]; -0.15% in assay [5].
In the same order, the values of `CC(C)[Si](OC1=C(c2ccccc2)C(NC(=O)/C=C/c2ccc([N+](=O)[O-])cc2)CCC1)(C(C)C)C(C)C` (stereo not drawn) are 19.2%, 4.15%, -0.2%, -6.7% and -5.35%.
`O=C1C=CC(=O)c2c1ccc1c3ccccc3n(CCCCCn3c4ccccc4c4ccc5c(c43)C(=O)C=CC5=O)c21`: the growth inhibition in assay [1] is -20.8%; in assay [2], -9.85%; in assay [3], -18.2%; in assay [4], 0.8%; in assay [5], -28.4%.
In the case of `COc1cccc(/C(C#N)=C\O)c1`, the growth inhibition in assay [1] is -17.2%; in assay [2], -36.9%; in assay [3], -29.9%; in assay [4], 3.2%; in assay [5], -42.9%.
On to `CN(C)Cc1cccc(C(F)(F)F)c1C(O)c1ccccc1` (stereo not drawn), for which the growth inhibition in assay [1] is 7.75%; in assay [2] it was -10.2%; in assay [3], -5.3%; in assay [4], 3.9%; in assay [5], 7.7%.
Take `COc1ccccc1/C=C(\C#N)C(=O)O`: the growth inhibition was 15.9% in assay [1]; -31.3% in assay [2]; -0.75% in assay [3]; 8.6% in assay [4]; -6.65% in assay [5].
Consider `CC1COC(C)(C2CC2)O1` (stereo not drawn), for which the growth inhibition in assay [1] is 6.6%; in assay [2], 9.95%; in assay [3], -24.4%; in assay [4] it was -13.7%; in assay [5], 7.45%.
Turning to `O=C1/C(=C/c2ccc(C(=O)O)cc2)CNC/C1=C\c1ccc(C(=O)O)cc1`, the growth inhibition in assay [1] is -7.4%; in assay [2], -14.9%; in assay [3], -3.05%; in assay [4], -15.4%; in assay [5], 3.8%.
Consider `CSc1cc(C)c(OC(=O)Nc2cc(C)ccc2C)c(C)c1`, for which the growth inhibition in assay [1] is -3.45%; in assay [2], 0.8%; in assay [3] it was 3%; in assay [4] it was 1%; in assay [5] it was 33.2%.
For `CC(=O)O/C(C)=C/C(C)C`, the growth inhibition in assay [1] was 2.65%; in assay [2], -5.35%; in assay [3], 9%; in assay [4], -3.15%; in assay [5], 2.1%.
For the compound `Nc1ccc2ccccc2c1C(=O)c1ccccc1`, the growth inhibition in assay [1] was 0.95%; in assay [2], -1.55%; in assay [3], -15.2%; in assay [4] it was 37.1%; in assay [5], -23.6%.
In the same order, the values of `O=C1CCSCCC(=O)Nc2ccccc2N1` are 3.6%, 0.85%, 16.6%, 20.4% and 17.9%.
As to `c1ccc(C2NC(c3ccccc3)c3c(ccc4ccccc34)O2)cc1` (stereo not drawn), the growth inhibition is 20.1% in assay [1]; -2.1% in assay [2]; 13.1% in assay [3]; -19.9% in assay [4]; -5.15% in assay [5].
Take `CCOC1CCCCO1` (stereo not drawn): the growth inhibition in assay [1] was -24.5%; in assay [2], -4.1%; in assay [3] it was -13.4%; in assay [4], 9.4%; in assay [5] it was -13.8%.
For `Cc1cnc2[nH]c(-c3ccc(Cl)cc3)cc(=O)c2c1`, in that order: -5.65%, -21.6%, -31.9%, -31.4% and -32%.
For `O=S(=O)(Oc1ccc(OS(=O)(=O)c2ccccc2)cc1)c1ccccc1`, in that order: -8.8%, 1%, -0.3%, 0.05% and 12.5%.
For `CC1CCC2CC(=O)C(Br)CC2(C)C1C` (stereo not drawn), the growth inhibition in assay [1] was 23.6%; in assay [2], -8.95%; in assay [3], 9.75%; in assay [4], -5.35%; in assay [5], -3.95%.
For `CCc1nc(N)nc(N)c1-c1ccc(Cl)c(S(=O)(=O)O)c1`, the growth inhibition in assay [1] was -27.1%; in assay [2] it was -26.1%; in assay [3] it was -9.8%; in assay [4] it was -13.4%.
Take `O=c1nc(NCCc2c[nH]c3ccccc23)ccn1C1OC(CO)C(O)C1O` (stereo not drawn): the growth inhibition is 19.1% in assay [1]; 4.5% in assay [2]; 2.35% in assay [3]; 15.1% in assay [4]; -1.45% in assay [5].
Turning to `CCOC(=O)c1[nH]c2ccsc2c1C[N+]1(C)CCCCC1`, the growth inhibition in assay [1] was 38.1%; in assay [2] it was 5.8%; in assay [3], 36.9%; in assay [4] it was -3.7%; in assay [5], -0.85%.
For `CCN(CC)CCOCCO`, in that order: -8.6%, -16%, -0.65%, 11.7% and 0.95%.
For `COc1ccc2c(C)[n+]3ccc4cc(OC)c(OC)cc4c3cc2c1` (tested in a mixture with another compound), the growth inhibition in assay [1] was 21.5%; in assay [2], 12.4%; in assay [3], 22.9%; in assay [4], -6.7%; in assay [5], 22.5%.
Turning to `CCOC(=O)c1ccc(OC(=O)Nc2ccccc2)cc1`, the growth inhibition is -2.2% in assay [1]; 6% in assay [2]; 1.15% in assay [3]; -12.4% in assay [4]; -2.8% in assay [5].
`O=C1OC2CCCC[C@@H]2C2C[C@]34CCCCC3[C@@H](C(=O)O4)C12` (stereo partly drawn): the growth inhibition in assay [1] was 23.1%; in assay [2] it was -6.85%; in assay [3], 9.9%; in assay [4], 15.6%; in assay [5], 12%.
`O=c1c(-c2ccc3c(c2)OCO3)coc2cc(O)ccc12`: the growth inhibition in assay [1] is -2.9%; in assay [2], -0.85%; in assay [3] it was 18.9%; in assay [4] it was 13.7%; in assay [5], 11.6%; in assay [6], 23.1%.
For `O=C(CCc1ccccc1C(=O)O)c1ccccc1O`, the growth inhibition was 0.7% in assay [1]; -9.55% in assay [2]; -3.35% in assay [3]; 17.2% in assay [4]; 5.5% in assay [5]; -7.6% in assay [6].
For the compound `COC(=O)c1ccccc1C(=O)c1ccccc1`, the growth inhibition in assay [1] was -2.5%; in assay [2] it was 9.2%; in assay [3], 3.8%; in assay [4], -4.75%; in assay [5] it was -5.95%; in assay [6], 8.4%.
`CCCCNCC#N`: the growth inhibition in assay [1] is 20.4%; in assay [2], -10.7%; in assay [3] it was -0.85%; in assay [4] it was 7.4%; in assay [5], 5.15%; in assay [6], 3.95%.
For `NC(=O)CS(=O)CC(N)C(=O)O` (stereo not drawn), the growth inhibition in assay [1] is -5.9%; in assay [2], -34.4%; in assay [3] it was -46%; in assay [4], -57.1%; in assay [5], -10.9%; in assay [6] it was -29.6%.
Take `COc1ccc(-c2cc(-c3ccccc3)nc(-c3cccc([N+](=O)[O-])c3)c2)cc1`: the growth inhibition in assay [1] was -1.6%; in assay [2], -4.4%; in assay [3], 11.4%; in assay [4], -3.75%; in assay [5], 21.2%; in assay [6], 18.4%.
As for `C/C(=C\N1CCCCC1)C(=O)c1ccc(F)cc1`, the growth inhibition in assay [1] was 9.3%; in assay [2], 13.2%; in assay [3], -4.65%; in assay [4], 6.25%; in assay [5] it was -16.4%; in assay [6] it was 24.7%.
On to `CCOC(=O)c1cc(=O)c2cccc(C)c2[nH]1`, for which the growth inhibition in assay [1] was 2.3%; in assay [2] it was 10.7%; in assay [3] it was -0.95%; in assay [4], -9.3%; in assay [5], -2%; in assay [6], 20.6%.
With `O=Cc1cccs1`, the growth inhibition is 23% in assay [1]; -2% in assay [2]; 7.85% in assay [3]; -14.6% in assay [4]; 8.3% in assay [5]; 33.9% in assay [6].
